The entries come from a sample that favours hits as a whole.
Gal4-VP16 FLuc = VP16 counterscreen qHTS for inhibitors of ROR gamma transcriptional activity; Drosophila S2 Gal4-VP16 UAS-luciferase, luminescence, 20 h; Potency, µM (top dose mostly 53.6 µM), inactives show top-dose activity, negative = inhibition, hits mostly inhibitors; 310,000 compounds, 3.5% hits; AID 2546, 2010;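 further: Gal4-VP16 expression switched on by copper sulfate through the metallothionein promoter; potency means the concentration at half of the fitted maximal effect; on the % scale 0 is the no-effect control and ±100 the full control effect; nearly all actives have a fitted effect of over 50% in size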
ERG Ets-DNA blk = qHTS for Small Molecule Inhibitors of the ERG Ets/DNA interaction | Potency, µM (top dose mostly 76.9 µM), without a hit: at the highest dose FP activity, negative = inhibition, most hits filed as inhibitors | Transcriptional regulator ERG (Homo sapiens), P11308 | 370,000 compounds, 0.028% hits | fluorescence polarization, His-ERG Ets domain / labelled DNA | AID 624246, 2012; active means well fitted inhibition curve with a large enough effect in the polarisation, with a control signal flat; inconclusive means small, poorly fitted or top-dose-only effect, or effect the other way, or a change in a side signal; inactive means no such curve, though single readings can be large or run the other way; the % refers to the polarisation;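 further: polarization taken with two DNA probes labelled with fluorescein and Texas red; potency means the concentration at half of the fitted maximal effect; % of control where 0% means no effect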
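His-tagged ERG Ets domain (1 uM in the protein solution; 300mM KCl, 50mM Tris-HCl, 1mM EDTA, 1mM DTT, pH 7.5) received compound, then a probe mix of 5 nM fluorescein-DNA and 100nM Texas-615-DNA. Fluorescence polarization was read for both dyes.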
a7 integrin act = qHTS for Activators of Integrin-Mediated Alleviation for Muscular Dystrophy | 350,000 compounds, 0.064% hits | alpha7betagal myoblasts, beta-gal FDG fluorescence, 48 h | Potency, µM (top dose mostly 38.3 µM), for inactives: top-dose activation, most hits filed as activators | AID 624291, 2012;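 further: potency means the concentration at half of the fitted maximal effect; 100% = response of the positive control SU9516; nearly all actives have a fitted effect of over 60% in size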
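alpha7betagal+/- myoblasts (passage 13, 250/well) treated 48 h at 37C with compounds at 1:260 dilution of DMSO stock. Lysed, then beta-galactosidase activity read as FDG fluorescence (ex 480/em 540) after 30 min, with pre-read for autofluorescence.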
RORg inh = qHTS for inhibitors of ROR gamma transcriptional activity. Nuclear receptor ROR-gamma (Mus musculus), P51450. Drosophila S2 Gal4-RORgamma UAS-luciferase reporter, 20 h. Potency, µM (highest dose often 53.6 µM), inactives show at the highest dose activity change, negative = inhibition, actives largely listed as inhibitors. 310,000 compounds, 5.4% hits; further: potency means the concentration at half of the fitted maximal effect; on the % scale 0 is the no-effect control and ±100 the full control effect; nearly all actives have a fitted effect of over 60% in size
Target sequence (P51450 whole entry, looked up, the tested form may be a part): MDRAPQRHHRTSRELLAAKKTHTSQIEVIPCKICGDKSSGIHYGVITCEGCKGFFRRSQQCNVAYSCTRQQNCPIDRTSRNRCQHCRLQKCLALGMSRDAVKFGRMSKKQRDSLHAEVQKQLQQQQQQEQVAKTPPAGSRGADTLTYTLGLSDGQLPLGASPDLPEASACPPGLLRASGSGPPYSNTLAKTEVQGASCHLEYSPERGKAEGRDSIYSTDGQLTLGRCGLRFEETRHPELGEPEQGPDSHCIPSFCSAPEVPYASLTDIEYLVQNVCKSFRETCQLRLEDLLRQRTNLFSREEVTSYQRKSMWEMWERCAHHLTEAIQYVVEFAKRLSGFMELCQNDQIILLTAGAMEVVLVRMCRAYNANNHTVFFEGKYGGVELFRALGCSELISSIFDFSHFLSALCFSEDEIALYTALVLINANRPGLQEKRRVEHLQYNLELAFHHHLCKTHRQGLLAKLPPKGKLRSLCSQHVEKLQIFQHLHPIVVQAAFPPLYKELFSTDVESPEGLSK
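Compounds are pin-transferred onto Drosophila Schneider cells expressing a copper-inducible Gal4–ROR gamma transactivation domain fusion. After 1 hr, copper sulfate is added to 700 uM final; luciferase is read 20 hr later.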
Giardia kill = Small Molecules that selectively kill Giardia lamblia: qHTS. 340,000 compounds, 0.15% hits. Giardia lamblia trophozoite viability. activity change, % at 7.66 µM, hits read low. AID 540267, 2011; in the data active means activity change below about -80%; inconclusive means between about -30% and that limit;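 further: parasites exposed to compound for two days anaerobically before the ATP read; on the % scale 0 is the no-effect control and ±100 the full control effect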
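Giardia lamblia trophozoites (100 cells/well) were incubated with compounds for 48 h at 37 deg C under anaerobic conditions. Viability was read as ATP content by one-step luminescence after 15-30 min at room temperature.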
* marks the source's active call; other numbers are inactive results; ? = inconclusive; . = no result given. Unless noted, the call rests on the fitted dose curve; in most records, active means well fitted curve in the direction sought with a large enough effect; inconclusive means small, poorly fitted or top-dose-only effect, or another doubt; inactive means no such curve, though single readings can be large; an effect the other way counts as inactive or inconclusive.

SMILES | Gal4-VP16 FLuc | ERG Ets-DNA blk | a7 integrin act | RORg inh | Giardia kill
Cc1ccc(C)c(CN2C(=O)c3ccccc3S(=O)(=O)c3ccc(C(=O)N4CCOCC4)cc32)c1 | . | -2% | . | . | .
Oc1cccc(C(Nc2ccccn2)c2ccc3cccnc3c2O)c1Cl (centres undefined) | . | 2% | . | . | .
O=C(CSc1ccc2nc(-c3ccccc3)cn2n1)Nc1ccccc1 | . | 4% | . | . | .
CC(C)N(C(=O)CSc1ccc(S(=O)(=O)N2CCCCC2)cn1)C(C)C | . | -1% | 20% | . | 5
COCCNC(=S)N=Nc1c(O)[nH]c2c(C)cc(C)cc12 | 7.9µM* | 0% | -5% | 2.2µM* | -12
CCOc1ccc(N(CC(=O)Nc2cccc(OC)c2)S(=O)(=O)c2c(C)noc2C)cc1 | ? | -3% | 8% | ? | 3
O=[N+]([O-])c1cccc(C2=NC(c3ccccc3)CO2)c1 (centres undefined) | -12% | -1% | 9% | -1% | -7
Cc1cc(C2C(C#N)=C(N)Oc3n[nH]c(C)c32)c(C)s1 (centres undefined) | 11µM* | 0% | -39% | 10µM* | -8
Clc1ccc(C2=NNC(=NCc3ccccc3)SC2)cc1 | ? | ? | 21% | 5µM* | 6
COc1ccc(C(=O)CC(=O)C(=O)Nc2ccccc2Cl)cc1 | 3.2µM* | -5% | 22% | 6.3µM* | 6
CN(C)CCNC(=O)CCCN1C(=O)c2cccnc2Oc2ccc(Cl)cc21 | . | -5% | . | . | .
CC1CCC(n2c(=S)[nH]c3ccccc3c2=O)CC1 (centres undefined) | 1µM* | -1% | -38% | 0.2µM* | 2
CCOc1cc(NC(=S)NCC2CCCO2)c(OCC)cc1NC(=O)CC (centres undefined) | -7% | -7% | ? | -20% | 0
Cc1ccc(C(=O)N2CCN(c3ncccn3)CC2)cc1 | -2% | 9% | 6% | 15% | -13
COc1cc2c(cc1OC)C(c1ccc(Cl)cc1)=NCC2 | 1% | -4% | 13% | -38% | -22
Cc1ccc(-c2nn(C(C)(C)C)c3ncnc(NS(=O)(=O)c4ccc([N+](=O)[O-])cc4)c23)cc1 | -22% | -3% | 2% | 13µM* | -5
COc1ccccc1NC(=S)N1CCCc2ccccc21 | -10% | 7% | -18% | 2.8µM* | -11
CNc1ccc(Br)cc1C(O)c1ccccc1 (centres undefined) | ? | -3% | 15% | 13µM* | 0
C(#Cc1ccc2c(c1)COc1c3ccccc3nn1-2)c1ccccc1 | . | -5% | 17% | . | 1
COC(=O)N/N=C/c1cccc([N+](=O)[O-])c1 | -13% | 10% | 38% | 15% | 7
Fc1cccc(/C=N/Nc2ccccn2)c1 | ? | -3% | 0% | 11µM* | -11
CC1CC(C)CN(C(=S)SCc2nc(N)nc(Nc3ccccc3)n2)C1 (centres undefined) | ? | 0% | 6% | 5.6µM* | 12
CC(CNC(=O)Cn1ccc2cc(S(=O)(=O)N3CCCCC3)ccc21)c1ccccc1 (centres undefined) | . | 8% | . | . | .
Cc1ccc(NC(=S)NC(=O)C2CCCC2)cc1C | 4.5µM* | -4% | 0% | 3.5µM* | -10
S=c1nc(NCc2ccc3c(c2)OCO3)c2ccccc2[nH]1 | ? | 6% | -1% | 13µM* | 3
SMILES | Gal4-VP16 FLuc | ERG Ets-DNA blk | a7 integrin act | RORg inh | Giardia kill
Cc1ccc(-n2c(C)cc(C(=O)COC(=O)c3ccc[nH]c3=O)c2C)cc1C | 0.02µM* | -2% | 0% | -38% | -2
CCOC(=O)Nc1cccc(Cl)c1C | 5% | -5% | -15% | 1% | 0
CCN(CC)c1ccc(/C=C2\SC(=O)N(C(C)C)C2=O)o1 | 4.5µM* | 48% | -39% | 3.5µM* | -7
Cc1cccc(NC(=S)NC2CC3CCCC(C2)N3Cc2ccccc2)c1C (centres undefined) | ? | -3% | -31% | 14µM* | -8
Cc1cc(OCn2ccc(C(=O)O)n2)ccc1Cl | 16µM* | -9% | 8% | ? | 10
Cc1c(/C=N\NC(=O)C2COc3ccccc3O2)c2ccccc2n1C (centres undefined) | -5% | 5% | -14% | -8% | -10
Cc1cccnc1NC(=S)Nc1ncccc1C | 2% | -2% | ? | ? | -22

Assay outcomes from PubChem BioAssay.
